# In PubChem BioAssay (NCI):
# This is part of a sample that, as a whole, favours compounds with a hit. Of some 83,000 tested, about 20% had one in any assay.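 Plates (96-well) were seeded with cells, treated with compound at one concentration, and incubated for 48 hours before percent growth was determined.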 A number with no mark means an inactive call. The source made the active and inactive calls. The calls were made as follows: active = growth percent below 10; inactive = the rest.
# What was measured:
# Assay in all cases: NCI-60 one-dose screen, 48 h (100 = growth as untreated, 0 = no growth, -100 = all killed)
# HCT-15 colon = settings: 10 µM unless noted
# HT29 colon = settings: 10 µM unless noted
# SNB-75 CNS = settings: 10 µM unless noted
# SNB-19 CNS = settings: 10 µM unless noted
# U251 CNS = settings: 10 µM unless noted
# PC-3 prostate = settings: 10 µM unless noted
# SK-MEL-5 melanoma = settings: 10 µM unless noted
# UACC-62 melanoma = settings: 10 µM unless noted
# LOX IMVI melanoma = settings: 10 µM unless noted
# SK-MEL-28 melanoma = settings: 10 µM unless noted
# SK-MEL-2 melanoma = settings: 10 µM
# EKVX NSCLC = settings: 10 µM unless noted
# SN12C renal = settings: 10 µM unless noted
# UO-31 renal = settings: 10 µM unless noted
# TK-10 renal = settings: 10 µM unless noted
# ACHN renal = settings: 10 µM unless noted
# CAKI-1 renal = settings: 10 µM unless noted
# CCRF-CEM leukemia = settings: 10 µM unless noted
# MOLT-4 leukemia = settings: 10 µM unless noted
# A498 renal = settings: 10 µM unless noted
SMILES,growth (HCT-15 colon),growth (HT29 colon),growth (SNB-75 CNS),growth (SNB-19 CNS),growth (U251 CNS),growth (PC-3 prostate),growth (SK-MEL-5 melanoma),growth (UACC-62 melanoma),growth (LOX IMVI melanoma),growth (SK-MEL-28 melanoma),growth (SK-MEL-2 melanoma),growth (EKVX NSCLC),growth (SN12C renal),growth (UO-31 renal),growth (TK-10 renal),growth (ACHN renal),growth (CAKI-1 renal),growth (CCRF-CEM leukemia),growth (MOLT-4 leukemia),growth (A498 renal)
NN1C(=O)CSC1=S,105%,83.9%,95.6%,116%,85.6%,93.4%,104%,116%,98.6%,115%,95%,98.6%,102%,94%,95.2%,107%,93.9%,108%,98.8%,
COc1ccc(-n2c(=O)c3ccccc3n(Cc3ccc(C(=O)NO)cc3)c2=O)cc1,61.3%,29.6%,11%,18.1%,-40.2% (active),-24.6% (active),6.91% (active),-30.8% (active),-71.5% (active),-17.4% (active),14.2%,16.7%,33.6%,55%,19.6%,50.3%,64.9%,3.15% (active),-10.1% (active),-2.54% (active)
Cc1nn(-c2nc3ccccc3[nH]2)c2c1C(c1ccc(OCc3ccc(F)cc3)cc1)CC(=O)N2 (stereo not given),41.5%,70.1%,48.3%,64.9%,41.6%,43.8%,68.3%,61.3%,28%,63%,30.7%,81.7%,55.4%,36.9%,56.1%,48.2%,66.2%,52.8%,7.48% (active),
COc1ccc2c(CCCCC(c3ccccc3)c3ccccc3)c3[n+](cc2c1OC)CCc1cc2c(cc1-3)OCO2,-47% (active),-73.7% (active),-74% (active),-65.2% (active),-93.2% (active),-75% (active),-99.5% (active),-63.6% (active),-100% (active),-82.1% (active),-70.4% (active),-31.8% (active),-77.7% (active),-42.1% (active),-51% (active),-19.1% (active),16.6%,5.53% (active),-20.7% (active),
N#Cc1c(-c2ccc(C(F)(F)F)cc2)c(F)c(NCCC2CCC(O)C2)n2c1nc1ccccc12 (stereo not given),49.6%,17.8%,68%,78.3%,61.4%,37.8%,61.8%,72.7%,6.38% (active),61.8%,101%,43.8%,49.1%,52.6%,83.6%,61.2%,26.6%,17.9%,45.9%,35.4%
CCc1nc2cc(/C=C/C(=O)NO)c(F)cc2c(=O)n1CCc1ccccc1,25.9%,13.2%,29.3%,19.7%,1.61% (active),16.9%,-10.1% (active),-33.5% (active),-57.8% (active),20.3%,35%,20.6%,3.45% (active),-28.7% (active),-5.84% (active),1.28% (active),-1.21% (active),,-2.57% (active),-16.5% (active)
Nc1c(C(=O)c2ccccc2)sc2nc(-c3cccs3)ccc12,24.7%,5.02% (active),32.4%,36.1%,17.6%,23%,17.5%,11.8%,44.8%,72.6%,44.2%,60.8%,44.9%,48.7%,56.7%,54.3%,38.5%,19.1%,28.1%,
CC(C)[C@@H]1CC[C@]2(CO2)[C@@H]2C(=O)OCC(C(=O)O)=C[C@H]21,0.806% (active),-1.49% (active),20.7%,1.78% (active),1.81% (active),22.5%,-42.8% (active),-67.1% (active),-31.2% (active),-73.4% (active),-65.8% (active),71.5%,2.26% (active),5.96% (active),11.6%,3.14% (active),6.64% (active),0.852% (active),-17.6% (active),
CC(C)c1ccc(/C=N/Nc2nc3ccccc3s2)cc1,83.9%,78.8%,103%,97.7%,80.8%,77.9%,91.6%,87%,89.1%,108%,106%,87.2%,86.3%,57.1%,148%,103%,,84.8%,70.5%,92.8%
CO/C=C/C(=O)c1cc2cnc3c(=N)cc(NC(=O)C(C)C)c([nH]1)c23,-26.8% (active),-21.5% (active),-11.8% (active),-29.8% (active),-74.3% (active),-21.6% (active),-96.9% (active),-53.8% (active),-73.9% (active),-44.8% (active),-65.6% (active),-36.4% (active),1.75% (active),-20.1% (active),-47.2% (active),-1.54% (active),,0.169% (active),-38.7% (active),-46.1% (active)
O=C(Cn1c(=O)ccn(CCCCCCCCOc2ccc(Br)cc2)c1=O)Nc1ccc(Oc2ccc(Cl)cc2)cc1,80.4%,66%,70.8%,78.7%,74.1%,44.6%,28.7%,36.1%,51.1%,72.8%,71%,50.6%,67.1%,32.7%,69.6%,69.1%,,54.6%,47.6%,54.8%
Cc1cc2c(-c3nc4ccccn4c3NC3CCCCC3)c(O)c(O)cc2c(O)c1-c1c(C)cc2c(-c3nc4ccccn4c3NC3CCCCC3)c(O)c(O)cc2c1O,19.9%,25.7%,28%,25.3%,19.8%,18.4%,23.9%,-1.66% (active),27.4%,38.9%,38.9%,27.1%,33%,35.3%,27.5%,18.8%,,23.5%,43.6%,71.4%
COC(=O)[C@]12CC[C@@H](C)[C@H](C)[C@@H]1C1=CC[C@@H]3[C@@]4(C)C(c5cnco5)=C[C@@](C)(CO)C4=CC[C@@]3(C)[C@]1(C)CC2,29.8%,26.6%,77.1%,65.7%,61.8%,12.6%,47.2%,65.3%,67.7%,66.7%,42.3%,41.2%,55.9%,44.1%,69.6%,25.4%,34%,,10.1%,
Clc1ccc2c(NCCCNCc3ccc4c(c3)OCO4)ccnc2c1,13.2%,4.6% (active),96.2%,88.7%,10.6%,51.6%,-96% (active),89.8%,8.83% (active),51.2%,29.3%,71.8%,66.6%,35.8%,78.4%,40.6%,,41.7%,25.1%,101%
N#CC(C#N)=NO,104%,91.7%,89.1%,102%,95.2%,71.8%,108%,102%,95.8%,110%,100%,92.4%,106%,98.6%,93.9%,98.4%,,87%,99.8%,102%
Cc1cc(N2CCCC2)nc(N(CCCNc2ccnc3cc(Cl)ccc23)Cc2ccc3c(c2)OCO3)n1,3.01% (active),-23.9% (active),3.65% (active),23.5%,-9.48% (active),20.7%,-96.8% (active),-32.9% (active),-78.3% (active),-82% (active),-50.7% (active),35.9%,29.3%,-24.5% (active),-12.6% (active),-10.7% (active),,1% (active),-15.4% (active),13.6%
